A short description of experiment [1]: qHTS for Inhibitors of Plasmodium falciparum (CP250) proliferation (AID 504320). An outline of the steps: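 Parasite growth measured as SYBR Green DNA fluorescence (ex 485, em 535 nm) after overnight lysis following 72 h culture at 37 °C, 0.3% parasitemia, 2.5% hematocrit. Values normalized against DMSO and 0.29 uM artemisinin controls, with plate-stack correction.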
(In general: In qHTS, concentration-response curves come from the screen itself.)

Experiment [2] addresses Atrial natriuretic peptide receptor 1 (Homo sapiens) (UniProt P16066). The experiment can be described thus: Natriuretic polypeptide receptor (hNpr1) antagonism - Pilot CMLD screen (AID 1347052; calls by dose curve;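 also: HEK293 cells with hNpr1 stimulated by hNppA peptide at 0.1 nM; cGMP level read as GloSensor luciferase luminescence after agonist stimulation; series mostly up to about 9.2 µM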).
In a further experiment the target is Furin (Homo sapiens) (UniProt P09958). The experiment can be described thus: Furin counterscreen qHTS for Zika virus inhibitors (AID 1347149). Also: nearly all actives have a fitted effect of over 70% in size. Also: potency is read from the fitted curve at half-maximal effect. The gist of the method:
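Counterscreen measures cleavage of 2 microM BOC-RVRR-AMC, below its ~15 microM Km, by 5 nM full-length human furin at pH 7.0 after a 15-min compound preincubation. Inhibition derives from the 15-min fluorescence increase at 37C.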
On the technique in general: The purpose of a counterscreen is to sort out artefacts and off-target activity.

Records with an inconclusive call do not appear. Where a call stands in place of a potency, no number is given. Calls of active or inactive are those of the source. Unless noted, calls follow the shape of the dose curve; as a rule, active = well fitted curve in the direction sought with a large enough effect; inconclusive = small, poorly fitted or top-dose-only effect, or another doubt; inactive = no such curve, though single readings can be large; an effect the other way counts as inactive or inconclusive.

Chain of Atrial natriuretic peptide receptor 1 (Homo sapiens) (P16066 whole entry, looked up): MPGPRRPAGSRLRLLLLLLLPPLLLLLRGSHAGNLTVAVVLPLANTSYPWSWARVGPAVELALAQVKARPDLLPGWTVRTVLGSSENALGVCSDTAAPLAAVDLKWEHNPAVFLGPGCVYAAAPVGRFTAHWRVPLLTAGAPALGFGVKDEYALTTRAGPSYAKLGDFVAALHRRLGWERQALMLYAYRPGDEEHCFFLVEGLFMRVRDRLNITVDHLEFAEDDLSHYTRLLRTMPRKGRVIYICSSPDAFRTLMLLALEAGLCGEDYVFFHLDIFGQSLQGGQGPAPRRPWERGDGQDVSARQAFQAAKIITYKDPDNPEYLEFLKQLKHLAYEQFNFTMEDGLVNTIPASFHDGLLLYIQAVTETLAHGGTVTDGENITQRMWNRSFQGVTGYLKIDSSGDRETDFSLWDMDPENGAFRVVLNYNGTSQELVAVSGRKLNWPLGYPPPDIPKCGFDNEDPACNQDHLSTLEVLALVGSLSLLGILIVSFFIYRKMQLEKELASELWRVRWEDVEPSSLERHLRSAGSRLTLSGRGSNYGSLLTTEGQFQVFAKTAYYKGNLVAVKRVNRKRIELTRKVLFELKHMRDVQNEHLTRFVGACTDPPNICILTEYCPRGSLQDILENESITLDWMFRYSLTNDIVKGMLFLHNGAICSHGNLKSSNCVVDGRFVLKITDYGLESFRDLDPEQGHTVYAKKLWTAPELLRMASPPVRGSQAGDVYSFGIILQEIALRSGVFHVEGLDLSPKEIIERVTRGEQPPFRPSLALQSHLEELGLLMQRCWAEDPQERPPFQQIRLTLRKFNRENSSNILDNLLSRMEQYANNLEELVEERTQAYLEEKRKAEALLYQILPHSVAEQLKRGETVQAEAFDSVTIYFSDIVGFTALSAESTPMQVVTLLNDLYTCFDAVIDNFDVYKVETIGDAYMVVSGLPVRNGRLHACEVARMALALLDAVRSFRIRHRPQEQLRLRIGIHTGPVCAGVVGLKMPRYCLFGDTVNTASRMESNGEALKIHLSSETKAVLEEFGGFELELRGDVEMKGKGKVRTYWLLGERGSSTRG
Chain of Furin (Homo sapiens) (P09958 whole entry, looked up): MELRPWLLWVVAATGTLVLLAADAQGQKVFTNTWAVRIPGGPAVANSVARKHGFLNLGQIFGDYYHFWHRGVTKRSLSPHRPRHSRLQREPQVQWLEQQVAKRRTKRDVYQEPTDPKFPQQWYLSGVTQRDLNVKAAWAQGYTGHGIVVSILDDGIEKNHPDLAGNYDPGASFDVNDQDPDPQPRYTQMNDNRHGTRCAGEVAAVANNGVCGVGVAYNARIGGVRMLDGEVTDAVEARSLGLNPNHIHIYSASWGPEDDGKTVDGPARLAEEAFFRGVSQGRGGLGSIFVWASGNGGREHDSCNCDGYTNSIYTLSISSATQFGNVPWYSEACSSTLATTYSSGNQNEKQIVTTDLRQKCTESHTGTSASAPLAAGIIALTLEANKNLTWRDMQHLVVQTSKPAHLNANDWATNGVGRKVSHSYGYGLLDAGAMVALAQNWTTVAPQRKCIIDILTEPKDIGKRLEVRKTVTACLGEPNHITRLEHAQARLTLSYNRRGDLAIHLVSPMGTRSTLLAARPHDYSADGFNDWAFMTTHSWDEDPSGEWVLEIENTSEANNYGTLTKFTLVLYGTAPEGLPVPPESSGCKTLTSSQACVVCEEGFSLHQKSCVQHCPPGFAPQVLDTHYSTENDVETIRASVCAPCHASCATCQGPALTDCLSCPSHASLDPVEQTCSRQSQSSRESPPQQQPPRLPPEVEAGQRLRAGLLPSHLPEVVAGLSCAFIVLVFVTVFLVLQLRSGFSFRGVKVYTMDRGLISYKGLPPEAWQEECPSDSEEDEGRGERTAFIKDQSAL

As to `CCOC(=O)CN1C(=O)[C@]2(O[C@H](COc3ccccc3)CC3=CCCC32)c2c(Br)cccc21` (stereo partly drawn), the Potency result in experiment [1] and in experiment [2] was “inactive” each time.

In the case of `COC(=O)C1=C(C(=O)OC)[C@@H]2N(Cc3ccccc3)c3ccccc3[C@@]23C[C@@H](CO)N=C3N1`, the Potency result in experiment [1] and in experiment [2] was “inactive” in each case.

Consider `COc1ccc([C@]23Cc4cc(OC)c(OC)cc4[C@H](O2)c2c(cc(C)n(Cc4ccccc4)c2=O)O3)cc1`, for which the Potency result in experiment [1] and in experiment [2] was “inactive” each time. For the compound `Cc1cccc(C)c1Nc1oc(-c2ccccc2)nc1-c1ccccc1F`, the Potency result in experiment [1] and in experiment [2] was “inactive” throughout. Take `O=C1C2=C(Nc3ccccc3SC2c2ccc(Cl)c(Cl)c2)c2ccccc21` (stereo not drawn): in the experiment with Furin (Homo sapiens), the Potency result is “inactive”.

As to `COc1cccc([C@@H]2[C@H](C)C[C@H]3CC(=O)N4[C@H](CC(=O)N32)C[C@@H](C)[C@@H]4c2cccc(OC)c2)c1`, the Potency entry in experiment [1] and in experiment [2] was “inactive” each time. With `CCOC(=O)CN1C(=O)[C@]2(O[C@H](COc3ccccc3)CC3=C2CCC3)c2ccccc21`, the Potency entry in experiment [1] and in experiment [2] was “inactive” each time.

With `NC(=O)[C@@H](CCCN=C(N)N)NC(=O)[C@@H](CCCN=C(N)N)NC(=O)[C@@H](CCCN=C(N)N)NC(=O)[C@@H](CCCN=C(N)N)NC(=O)[C@@H](CCCN=C(N)N)NC(=O)[C@H](N)CCCN=C(N)N`, in the experiment with Furin (Homo sapiens), the Potency was 2.51 µM (active). For `COC(=O)C1=C(C)N(CCc2cc(OC)c(OC)c(OC)c2)C(=O)NC1c1ccc(Br)cc1` (stereo not drawn), the Potency entry in experiment [1] and in experiment [2] was “inactive” throughout. Take `CC(C)C(NC(=O)C(CCCN=C(N)N)NC(=O)NC(Cc1ccccc1)C(=O)O)C(=O)NC(C=O)CCCN=C(N)N` (stereo not drawn): in the experiment with Furin (Homo sapiens), the Potency is 11.2 µM (active). Take `COc1cc2c(c(OC)c1OC)CC(c1ccccc1)=C(c1ccccc1)CC2NC(=O)C(F)(F)F` (stereo not drawn): the Potency entry in experiment [1] and in experiment [2] was “inactive” each time.

As to `COC1=C[C@H](C(=O)NC2CCN(Cc3ccccc3)CC2)C(C)C(c2ccccc2)CC1=O` (stereo partly drawn), the Potency entry in experiment [1] and in experiment [2] was “inactive” each time. For `CCC=CC[C@@]1(C(=O)OC)C=C[C@@H](C)[C@H](c2ccccc2Br)N1C(=O)C(F)(F)F`, the Potency entry in experiment [1] and in experiment [2] was “inactive” each time. As to `Cc1c(NS(=O)(=O)c2ccccc2)cc(C(C)C)c(O)c1S(=O)(=O)c1ccc(Cl)cc1`, the Potency result in the experiment with Furin (Homo sapiens) was “inactive”. Turning to `CC1=C[C@@H](COCc2ccccc2)O[C@@]2(C1)C(=O)N(CC1CC1)c1ccccc12`, the Potency entry in experiment [1] and in experiment [2] was “inactive” in each case. For the compound `COC(=O)C1=C(C)N(Cc2ccccc2)C(=NCCc2ccccn2)NC1c1cccc(F)c1` (stereo not drawn), the Potency entry in experiment [1] and in experiment [2] was “inactive” throughout.

Source of the values: PubChem BioAssay (NCATS).
